In PubChem BioAssay (NCATS):
Results filed as inconclusive are left out. A number with no mark means an inactive call. Calls of active or inactive are those of the source. Calls follow the shape of the dose curve; as a rule, active = well fitted cell-killing curve with a large enough effect; inconclusive = small, poorly fitted or top-dose-only effect, or effect the other way; inactive = no such curve, though single readings can be large or run the other way. Non-standard residues stand in square brackets, D forms with d. Residues, ends and D or L forms follow the SMILES beside them. *: point of attachment. Nva = CCC[C@H](N)C(=O)O; Cbz = O=C(OCc1ccccc1)*

Experiment: qHTS of pediatric cancer cell lines to identify multiple opportunities for drug repurposing: Confirmatory screen for NB-EBc1 cells (AID 1347115);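 also: cells exposed to compound for 48 h before the viability read; nearly all actives have a fitted effect of over 45% in size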
Details: NB-EBc1 neuroblastoma cells, viability (cytotoxicity); series mostly up to 45.9 µM; activity change, negative = cytotoxic: at the top concentration
From the text: Drug repurposing or repositioning has been offered as a strategy for drug development in oncology programs. This approach has special potential for childhood cancers and other rare or orphan diseases, where the expected return on new drug development has been a disincentive to pharmaceuticals.
In this project we exploit the poly-pharmacology of drugs to discover new indications via phenotypic screening of a panel of 19 well-characterized cell lines derived from solid tumors seen in children and adolescents. The goal is to identify approved drugs with previously unrecognized anticancer properties that has the potential to reveal new mechanisms and biological processes involved in carcinogenesis or drug resistance. We employed a titration-based paradigm (quantitative high-throughput screening or qHTS), where all compounds were tested at multiple concentrations for their effect on cell viability. Concentration-response curves (CRCs) were derived directly from the primary screen, and both potency and efficacy values were used to identify compounds with robust bioactivity profiles. We screened the NIH Chemical Genomics Center (NCGC) Pharmaceutical Collection (NPC) and Mechanism Interrogation Plate (MIPE) small molecule collections of approved and investigational compounds against these cell lines; and measured metabolically active cells after 48 hours of compound treatment as a proxy for cell viability.
Assay Submitter: Nathalia J. Martinez, National Center for Advancing Translational Sciences, National Institutes of Health, Rockville, MD, USA; email: natalia.martinez@nih.gov
[1] Shen, M et al. Quantitative high-throughput phenotypic screening of pediatric cancer cell lines identifies multiple opportunities for drug repurposing. Oncotarget 2017 Dec 19;9(4):4758-4772. PMID 29435139.
The cells were obtained from University of North Carolina (UNC), Pediatric Preclinical Testing Program (PPT), and Coriell Institute (CI).
qHTS cell viability assay:
Cells were assayed in growth media at a density of 500-1,000 cells/well. Five microliters of cells were dispensed into 1,536-well, white, solid-bottom, TC-treated plates (Greiner Bio One) using a multidrop dispenser and incubated at 37 degrees C, 5% CO2, under a humidified atmosphere for 5 hours. Twenty-three nanoliters of compounds and controls (neutral control DMSO or positive control bortezomib at final concentration of 2.3 µM) were subsequently transferred by Kalypsys pintool. For primary screens, the MIPE collection was tested at 11-point dilutions (final concentrations range from 0.78 nM to 46 µM) and the NPC collection at 8-point dilutions (final concentrations range from 0.59 nM to 46 µM). Compounds tested in follow-up screens were assayed at 11-point dilutions. Cells were incubated for 48 hours, followed by addition of 3 µL of CellTiter-Glo (Promega). After a 15 min incubation at room temperature, samples were analyzed for luminescence intensity using a ViewLux High-throughput CCD imager equipped with clear filters.
% is scaled to controls: 0 for no effect and ±100 for the full control effect; potency is read from the fitted curve at half-maximal effect.

Q: For `N#CNC(=NCCCCCCOc1ccc(Cl)cc1)Nc1ccncc1`, which Potency is on record?
A: 41.4 nM (active)

Q: For `CC(=O)NCC(=O)N1[C@H]2CC[C@H]1c1cc(Nc3ncc(C(F)(F)F)c(NC4CCC4)n3)ccc12`, which Potency is on record?
A: 9270 nM (active)

Q: With `CCOC(=O)C1=C(C)NC(=S)NC1c1cccc(O)c1` (stereo not given) as the compound, how does the “activity change, negative = cytotoxic” value read?
A: 6.78%

Q: For `COc1cccc2c1C(=O)c1c(O)c3c(c(O)c1C2=O)C[C@@](O)(C(=O)CO)C[C@@H]3O[C@H]1C[C@H](N)[C@H](OC2CCCCO2)[C@H](C)O1` (stereo not given in full), which Potency is on record?
A: 1650 nM (active)

Q: With `COC(=O)[C@@H]1[C@H]2C[C@@H]3c4[nH]c5ccccc5c4CCN3C[C@@H]2CC[C@@H]1O` as the compound, how does the “activity change, negative = cytotoxic” value read?
A: -2.24%

Q: For `COc1cc(O)c2c(c1)C1OC1C[C@H](O)[C@H](O)C(=O)C=CC[C@H](C)OC2=O` (stereo not given in full), which Potency is on record?
A: 5850 nM (active)

Q: For `CCC(C=C[C@@H]1OC(=O)C=C[C@H]1C)=C[C@H](C)CC=CC(C)=C[C@@H](C)C(=O)[C@@H](C)[C@H](O)[C@@H](C)CC(C)=CC(=O)O`, which Potency is on record?
A: 36.1 nM (active)

Q: Which “activity change, negative = cytotoxic” value does the source give for `C[N+](C)([O-])CCNc1ccc(NCC[N+](C)(C)[O-])c2c1C(=O)c1c(O)ccc(O)c1C2=O` here?
A: -7.2%

Q: With `COc1cc([C@@H]2c3cc4c(cc3[C@H](O)[C@H]3COC(=O)[C@@H]23)OCO4)cc(OC)c1OC` as the compound, how does the Potency read?
A: 3290 nM (active)

Q: For `NS(=O)(=O)OC[C@@H]1C[C@@H](n2ccc3c(N[C@H]4CCc5ccccc54)ncnc32)C[C@H]1O`, which “activity change, negative = cytotoxic” value is on record?
A: -20.5%

Q: Which Potency does the source give for `C=CC(=O)Nc1cccc(Nc2nc(NC3CCC(N(C)C)CC3)nc3c2ncn3C(C)C)c1` (stereo not given) here?
A: 7370 nM (active)

Q: For `CC(=O)N1CCN(c2ccc(OCc3nn(C)c(C)c3-c3cccc4c(CCCOc5cccc6ccccc56)c(C(=O)O)n(Cc5cccnc5)c34)cc2)CC1`, which “activity change, negative = cytotoxic” value is on record?
A: 1.66%

Q: Which Potency does the source give for `Nc1ncn([C@@H]2O[C@H](CO)[C@@H](O)[C@@H]2O)c(=O)n1` here?
A: 13100 nM (active)

Q: Which Potency does the source give for `COC[C@H](NC(=O)c1cnc(C)s1)C(=O)N[C@@H](COC)C(=O)N[C@@H](Cc1ccccc1)C(=O)[C@@]1(C)CO1` here?
A: 208 nM (active)

Q: For `CC(C)C[C@@H](C=O)NC(=O)[C@H](CC(C)C)NC(=O)[C@H](CC(C)C)NC(=O)OCc1ccccc1` (Cbz-Leu-Leu-Leu-aldehyde), which Potency is on record?
A: 1470 nM (active)

Q: With `Cc1ccc([N+](=O)[O-])cc1S(=O)(=O)N(C)N=Cc1cnc2ccc(Br)cn12` as the compound, how does the Potency read?
A: 293 nM (active)

Q: Which Potency does the source give for `CCC[C@@H](C=O)NC(=O)[C@H](CC(C)C)NC(=O)[C@H](CC(C)C)NC(=O)OCc1ccccc1` (Cbz-Leu-Leu-[Nva]-aldehyde) here?
A: 2330 nM (active)

Q: Which Potency does the source give for `Cc1cnc(Nc2ccc(N3CCN(C)CC3)cc2)nc1Nc1cccc(S(=O)(=O)NC(C)(C)C)c1` here?
A: 14700 nM (active)

Q: With `Cc1[nH]c(C=C2C(=O)Nc3ccccc32)c(C)c1CCC(=O)O` as the compound, how does the “activity change, negative = cytotoxic” value read?
A: -14.1%

Q: With `O=C1NC(=O)C(=Cc2ccc3nccc(-c4ccncc4)c3c2)S1` as the compound, how does the “activity change, negative = cytotoxic” value read?
A: -64.6%

Q: For `Cn1c(Nc2ccc(C(F)(F)F)cc2)nc2cc(Oc3ccnc(-c4ncc(C(F)(F)F)[nH]4)c3)ccc21`, which Potency is on record?
A: 16500 nM (active)

Q: For `CC(=O)SCC(Cc1ccccc1)C(=O)NCC(=O)OCc1ccccc1` (stereo not given), which “activity change, negative = cytotoxic” value is on record?
A: -6.38%

Q: Which Potency does the source give for `C#CCC(Cc1cnc2nc(N)nc(N)c2n1)c1ccc(C(=O)N[C@@H](CCC(=O)O)C(=O)O)cc1` (stereo not given in full) here?
A: 369 nM (active)

Q: For `O=S(=O)(O)CCSSCCS(=O)(=O)O`, which “activity change, negative = cytotoxic” value is on record?
A: 12.2%

Q: Which Potency does the source give for `CN[C@@H]1C[C@H]2O[C@@](C)([C@H]1OC)n1c3ccccc3c3c4c(c5c6ccccc6n2c5c31)C(=O)N[C@H]4O` here?
A: 2610 nM (active)

Q: With `N#Cc1c(C2CCNCC2)cc(-c2c(O)cccc2OCC2CC2)nc1N` as the compound, how does the “activity change, negative = cytotoxic” value read?
A: -4.25%

Q: With `CN(CC(=O)N(Cc1ccc(C2CCCCC2)cc1)c1ccc(C(=O)O)c(O)c1)S(=O)(=O)c1c(F)c(F)c(F)c(F)c1F` as the compound, how does the “activity change, negative = cytotoxic” value read?
A: -11.7%

Q: For `CN(C)c1ccc(C(=O)NCCCCCCC(=O)NO)cc1`, which Potency is on record?
A: 2330 nM (active)

Q: For `CCN(CC)CCNC(=O)c1c(C)[nH]c(C=C2C(=O)Nc3ccc(F)cc32)c1C`, which “activity change, negative = cytotoxic” value is on record?
A: -102% [at 95.5 µM]

Q: With `CC(C)(N)c1ccc(-c2nc3ccccc3nc2-c2ccccc2)cc1` as the compound, how does the “activity change, negative = cytotoxic” value read?
A: -37%

Q: Which Potency does the source give for `CO[C@@H]1[C@@H](O)[C@H](O)[C@@H](n2c3c(Cl)cccc3c3c4c(c5c6cccc(Cl)c6[nH]c5c32)C(=O)NC4=O)O[C@@H]1CO` here?
A: 1470 nM (active)

Q: Which Potency does the source give for `CNC(=O)c1ccc(Nc2cc(Nc3ccccc3S(=O)(=O)C(C)C)c3cc[nH]c3n2)nc1` here?
A: 5850 nM (active)

Q: Which Potency does the source give for `C[C@@]12C(=O)OC(=O)[C@@]1(C)C1CCC2O1` here?
A: 2080 nM (active)

Q: With `O=C(Nc1cc2cc[nH]c2cn1)c1ccccc1` as the compound, how does the Potency read?
A: 16500 nM (active)

Q: For `CC(C=CC(=O)NO)=C[C@@H](C)C(=O)c1ccc(N(C)C)cc1`, which Potency is on record?
A: 585 nM (active)

Q: Which Potency does the source give for `C=C1C(=CC=C2CCC[C@]3(C)[C@@H]([C@H](C)CCCC(C)(C)O)CC[C@@H]23)C[C@@H](O)C[C@@H]1O` here?
A: 2610 nM (active)

Q: With `O=C(C=CC#Cc1cccc(NS(=O)(=O)c2ccccc2)c1)NO` as the compound, how does the Potency read?
A: 5850 nM (active)

Q: For `COc1cc(C[C@@H](CO)[C@H](CO)Cc2ccc(O)c(OC)c2)ccc1O`, which “activity change, negative = cytotoxic” value is on record?
A: 4.35%

Q: Which “activity change, negative = cytotoxic” value does the source give for `O=C(O)C[C@H](O)C[C@H](O)C=Cc1c(C2CC2)nc2ccccc2c1-c1ccc(F)cc1` here?
A: 6.35%

Q: Which “activity change, negative = cytotoxic” value does the source give for `CCc1cc(C(C)=NOCc2ccc(C3CCCCC3)c(C(F)(F)F)c2)ccc1CN1CC(C(=O)O)C1` here?
A: -18.7%
